# Data published in PubChem BioAssay.
# Inconclusive results are not listed. The source made the active and inactive calls.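 Rule for the calls, unless noted: active = GFP signal, as percent of the solvent control, above the screen mean plus 3 SD, about 149; inconclusive = no reading because the compound's own fluorescence upset strain identification; inactive = the rest.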
# Assays:
# [1] = yeast TOR pathway RPL19A-GFP modulators, primary screen, cell-based, S. cerevisiae, multiplex flow cytometry (AID 1862; in the data active = percent of DMSO control GFP below about 86%;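 note: lower values mimic rapamycin by blocking the RPL19A rise seen in DMSO cells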); settings: S. cerevisiae RPL19A-GFP strain, flow cytometry fluorescence, 3 h; at 10 µM; stronger effect = lower value
# [2] = modulators of MEP2-GFP levels in yeast, primary screen, S. cerevisiae, multiplex flow cytometry (AID 1867;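 active = GFP response, as percent of the DMSO control, above the screen-wide mean plus 3 SD, about 139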;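 note: median GFP channel fluorescence of barcode-gated MEP2-GFP cells measured by flow cytometry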); settings: S. cerevisiae MEP2-GFP strain, 3 h, at 10 µM, stronger effect = higher value, 100% means same as DMSO wells
# [3] = modulators of CIT2-GFP expression in yeast, primary screen, S. cerevisiae, GFP fusion, multiplex flow cytometry (AID 1870;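 active = percent response above a set limit, the screen-wide mean plus 3 SD, cut at about 130% in these data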;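 note: barcoded CIT2-GFP strain pooled with four other GFP strains with rapamycin as positive control; median GFP fluorescence per well over plate mean of DMSO wells so 100% = DMSO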); settings: 3 h, at 10 µM, stronger effect = higher value
# [4] = modulators of LAP4-GFP expression in yeast, primary screen, S. cerevisiae, multiplex flow cytometry (AID 1873); settings: 3 h, at 10 µM, stronger effect = higher value
# [5] = modulators of AGP1-GFP expression in yeast TOR pathway, primary screen, cell-based, multiplex flow cytometry, S. cerevisiae (AID 1887;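 active = GFP signal above the screen-wide mean plus 3 SD, that is over about 124.5% of the solvent control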;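 note: AGP1-GFP fusion strain of S. cerevisiae within a five-strain barcoded multiplex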); settings: 3 h, at 10 µM, stronger effect = higher value
# [6] = inhibitors of CD8+ T cell-vesicle binding, pilot screen, LFA-1/ICAM-1 modulator project, MLPCN validation set, flow cytometry (AID 2523;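 active = response below a set limit, under 55% cells CD8-positive and vesicle-bound, and CD8 cells' 90th-percentile brightness under 279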;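 for vesicle binding response: mean PE anti-B7-1 fluorescence of CD8+ cells relative to row control; 100% = QL9-loaded vesicles with DMSO vehicle in the same plate row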); settings: 2C mouse CD8+ T cells, at 7 µM, stronger effect = lower value; double positive events: measured here: CD8+/vesicle+ event percentage
# [7] = target: Integrin beta-1 (Homo sapiens) + Integrin alpha-4 (Homo sapiens) (UniProt P13612+P05556); assay: inhibition of HUTS-21 binding to VLA-4, pilot screen, VLA-4 allosteric modulator project, U937 cells, HUTS-21 mAb, flow cytometry, validation set (AID 2674;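 active = inhibition above 50%, about 3 SD of the validation set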;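 note: antibody binding induced by the VLA-4 ligand LDV present at three times its Kd; 0% = LDV ligand with antibody and no compound and 100% = antibody without LDV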); settings: HUTS-21 LIBS mAb binding, at 6.7 µM, stronger effect = higher value, binding induced by LDV ligand
# Integrin beta-1 (Homo sapiens) + Integrin alpha-4 (Homo sapiens), sequence (P05556 whole entry, looked up): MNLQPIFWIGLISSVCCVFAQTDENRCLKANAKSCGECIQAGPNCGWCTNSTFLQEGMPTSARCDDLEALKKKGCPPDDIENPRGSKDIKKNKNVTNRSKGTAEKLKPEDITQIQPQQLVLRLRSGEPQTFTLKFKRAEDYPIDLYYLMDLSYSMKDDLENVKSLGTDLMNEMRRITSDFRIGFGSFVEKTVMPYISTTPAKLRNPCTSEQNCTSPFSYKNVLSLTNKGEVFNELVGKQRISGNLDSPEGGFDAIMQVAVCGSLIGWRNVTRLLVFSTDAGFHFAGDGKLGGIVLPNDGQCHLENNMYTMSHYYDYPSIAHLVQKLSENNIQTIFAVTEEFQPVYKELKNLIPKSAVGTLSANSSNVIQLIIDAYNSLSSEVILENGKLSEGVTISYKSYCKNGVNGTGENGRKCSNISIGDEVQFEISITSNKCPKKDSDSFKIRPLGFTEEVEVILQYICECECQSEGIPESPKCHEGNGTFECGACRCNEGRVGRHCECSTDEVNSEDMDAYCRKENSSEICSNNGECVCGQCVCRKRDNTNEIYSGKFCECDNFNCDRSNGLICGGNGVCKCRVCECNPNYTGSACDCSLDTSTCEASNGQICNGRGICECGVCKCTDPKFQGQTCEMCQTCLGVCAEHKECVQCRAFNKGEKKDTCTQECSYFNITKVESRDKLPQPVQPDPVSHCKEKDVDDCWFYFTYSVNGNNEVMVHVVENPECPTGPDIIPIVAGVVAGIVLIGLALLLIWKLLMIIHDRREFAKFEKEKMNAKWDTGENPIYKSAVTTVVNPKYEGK
# Integrin beta-1 (Homo sapiens) + Integrin alpha-4 (Homo sapiens), sequence (P13612 whole entry, looked up): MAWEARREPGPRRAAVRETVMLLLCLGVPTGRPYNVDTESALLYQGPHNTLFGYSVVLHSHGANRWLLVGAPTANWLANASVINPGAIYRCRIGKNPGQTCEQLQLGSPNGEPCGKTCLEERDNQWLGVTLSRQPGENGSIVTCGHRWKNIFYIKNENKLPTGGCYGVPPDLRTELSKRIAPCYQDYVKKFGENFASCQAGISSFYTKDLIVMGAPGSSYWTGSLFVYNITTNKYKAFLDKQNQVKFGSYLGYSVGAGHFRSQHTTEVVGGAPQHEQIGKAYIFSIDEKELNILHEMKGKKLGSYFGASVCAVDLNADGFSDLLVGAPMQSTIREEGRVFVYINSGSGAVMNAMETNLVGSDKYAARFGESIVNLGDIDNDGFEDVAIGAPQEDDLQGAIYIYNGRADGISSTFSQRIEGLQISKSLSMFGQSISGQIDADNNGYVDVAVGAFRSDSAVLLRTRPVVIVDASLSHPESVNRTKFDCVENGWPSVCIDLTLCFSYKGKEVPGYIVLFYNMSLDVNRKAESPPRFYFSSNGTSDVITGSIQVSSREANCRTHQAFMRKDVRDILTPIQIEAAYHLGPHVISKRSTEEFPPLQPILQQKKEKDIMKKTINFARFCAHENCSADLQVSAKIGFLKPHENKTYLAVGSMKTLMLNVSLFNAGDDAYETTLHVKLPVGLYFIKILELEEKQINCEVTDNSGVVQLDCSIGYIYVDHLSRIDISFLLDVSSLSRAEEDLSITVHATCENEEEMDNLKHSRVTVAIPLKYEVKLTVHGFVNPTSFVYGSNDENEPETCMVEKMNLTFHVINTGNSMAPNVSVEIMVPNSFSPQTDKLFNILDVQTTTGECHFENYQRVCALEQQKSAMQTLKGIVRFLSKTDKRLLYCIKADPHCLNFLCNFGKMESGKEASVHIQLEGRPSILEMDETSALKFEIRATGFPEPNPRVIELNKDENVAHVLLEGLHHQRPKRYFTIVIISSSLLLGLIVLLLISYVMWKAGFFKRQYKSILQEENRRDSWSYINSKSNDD
# [8] = superoxide lowering in aged yeast cells, pilot screen, validation compound set (AID 2706;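 active = superoxide response below 65% of plate, a cut near 3 SD across the whole screen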;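 note: yeast exposed to compound for one week at 30 degrees C before staining; 100% = mean of all compound wells on the same plate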); settings: S. cerevisiae aging, superoxide DHE fluorescence; at 10 µM, stronger effect = lower value
# [9] = target: Beta-adrenergic receptor kinase 1 (Homo sapiens) (UniProt P25098); assay: GRK2 binders displacing RNA aptamer, biochemical, validation, human GRK2, bead flow cytometry (AID 488806;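 active = aptamer binding inhibition above 30%, about 3 SD of noise from non-fluorescent compounds; inactive = inhibition at or below 30%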); settings: bead-bound GRK2, FAM-aptamer displacement, at 10 µM, stronger effect = higher value
# Beta-adrenergic receptor kinase 1 (Homo sapiens), sequence (P25098 whole entry, looked up): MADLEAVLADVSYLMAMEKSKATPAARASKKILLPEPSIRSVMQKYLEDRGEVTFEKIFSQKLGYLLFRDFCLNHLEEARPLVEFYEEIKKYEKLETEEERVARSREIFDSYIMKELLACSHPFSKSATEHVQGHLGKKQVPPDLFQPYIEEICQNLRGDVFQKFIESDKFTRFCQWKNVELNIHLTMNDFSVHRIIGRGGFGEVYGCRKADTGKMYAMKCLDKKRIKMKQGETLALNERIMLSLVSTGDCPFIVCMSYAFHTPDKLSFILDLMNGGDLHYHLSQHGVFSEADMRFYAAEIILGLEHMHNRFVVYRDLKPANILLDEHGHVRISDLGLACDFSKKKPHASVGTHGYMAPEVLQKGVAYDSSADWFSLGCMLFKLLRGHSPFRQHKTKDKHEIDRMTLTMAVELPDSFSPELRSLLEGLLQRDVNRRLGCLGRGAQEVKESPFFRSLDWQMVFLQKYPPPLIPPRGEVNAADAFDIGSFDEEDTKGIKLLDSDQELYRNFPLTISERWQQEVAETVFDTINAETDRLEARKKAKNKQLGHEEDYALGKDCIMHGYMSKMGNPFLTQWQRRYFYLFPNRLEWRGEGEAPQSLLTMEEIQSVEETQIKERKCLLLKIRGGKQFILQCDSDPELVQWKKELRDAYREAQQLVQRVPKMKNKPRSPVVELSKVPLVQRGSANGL
# [10] = target: AP-2 complex subunit beta (Homo sapiens) (UniProt P63010); assay: inhibitors of arrestin peptide binding to AP2, pilot screen, biochemical, validation set, GST-AP2 beads, flow cytometry (AID 504541;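 active = inhibition above 54%, about 3 SD of non-fluorescent compounds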;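 note: AP2 carries R879A mutation and is captured from E. coli lysate; bead-bound FITC arrestin peptide fluorescence measuring arrestin peptide binding to AP2; 0% = DMSO wells and 100% = excess unlabeled arrestin peptide control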); settings: FITC arrestin peptide, at 10 µM, stronger effect = higher value, AP2 beta2 appendage fragment, R879A mutant
# AP-2 complex subunit beta (Homo sapiens), sequence (P63010 whole entry, looked up, the tested form may be a part, one chain of several): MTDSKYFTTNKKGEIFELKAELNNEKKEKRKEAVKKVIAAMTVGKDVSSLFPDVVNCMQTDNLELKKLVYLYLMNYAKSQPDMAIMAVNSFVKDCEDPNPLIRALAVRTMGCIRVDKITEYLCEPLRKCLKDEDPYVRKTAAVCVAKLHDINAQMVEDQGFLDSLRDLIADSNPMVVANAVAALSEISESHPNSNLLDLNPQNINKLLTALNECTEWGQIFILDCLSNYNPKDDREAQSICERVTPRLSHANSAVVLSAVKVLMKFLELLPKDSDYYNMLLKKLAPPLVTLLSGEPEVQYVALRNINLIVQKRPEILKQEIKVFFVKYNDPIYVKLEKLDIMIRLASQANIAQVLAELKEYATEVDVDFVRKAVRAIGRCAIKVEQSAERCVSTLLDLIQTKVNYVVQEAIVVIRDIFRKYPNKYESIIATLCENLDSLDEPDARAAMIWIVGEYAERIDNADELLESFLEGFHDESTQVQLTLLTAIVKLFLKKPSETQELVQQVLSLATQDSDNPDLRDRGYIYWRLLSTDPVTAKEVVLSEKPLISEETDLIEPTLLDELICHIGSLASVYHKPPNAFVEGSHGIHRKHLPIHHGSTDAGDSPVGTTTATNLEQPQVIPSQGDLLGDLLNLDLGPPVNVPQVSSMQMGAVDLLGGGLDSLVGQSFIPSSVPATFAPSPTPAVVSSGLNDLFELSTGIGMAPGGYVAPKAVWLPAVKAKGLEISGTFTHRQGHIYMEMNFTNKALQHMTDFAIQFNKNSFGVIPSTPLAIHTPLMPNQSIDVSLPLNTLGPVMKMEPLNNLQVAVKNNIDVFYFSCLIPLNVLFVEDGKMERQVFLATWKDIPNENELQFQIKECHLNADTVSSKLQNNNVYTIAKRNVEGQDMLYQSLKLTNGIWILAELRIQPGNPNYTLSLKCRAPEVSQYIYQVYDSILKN
# [11] = yeast V-ATPase proton transport modulators, S. cerevisiae, pHLuorin, HTS validation (AID 504600; in the data active = response above about 15%;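 note: plate controls were DMSO for no effect and reference compound for full effect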); settings: S. cerevisiae pHLuorin cytosolic pH, at 10 µM, stronger effect = higher value
# [12] = test system: anti-desmoglein-3 scFv antibody binding to human DSG3; assay: inhibitors of anti-DSG3 scFv binding to DSG3, pilot screen, biochemical, validation compound set, bead-based, flow cytometry (AID 588368;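 active = binding below the plate cutoff, the plate median minus 3 SD, with a reading above zero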;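 note: signal is the median channel fluorescence of bead-bound GFP antibody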); settings: Protein G beads, DSG3-Fc, scFv-GFP binding, at 10 µM, stronger effect = lower value
# [13] = inhibitors of fungal efflux pumps CDR1, CDR2, MDR1, pilot screen, validation compound set, multiplex, phenotypic (AID 588506;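 active = efflux inhibition above 0.42, the validation set average plus 4 SD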;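 note: Nile Red retained in cells so higher fluorescence means more efflux inhibition; 0 = negative control wells and 1 = enniatin B 25 µM full block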); settings: S. cerevisiae pump-expressing triplex, Nile Red efflux flow cytometry; at 10 µM; stronger effect = higher value; the pumps come from Candida albicans
# [14] = target: ATP-binding cassette sub-family B member 6 (Homo sapiens) (UniProt Q9NP58); assay: ABCB6 transporter inhibitors, pilot screen, K562-ABCB6 cells, flow cytometry, validation set (AID 588550;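 active = inhibition above the screen-wide mean plus 3 SD, about 51%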;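 note: 0% = DMSO wells and 100% = benzethonium chloride 70 µM positive control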); settings: K562-ABCB6 porphyrin accumulation, 1 h, at 10 µM, stronger effect = higher value
# ATP-binding cassette sub-family B member 6 (Homo sapiens), sequence (Q9NP58 whole entry, looked up): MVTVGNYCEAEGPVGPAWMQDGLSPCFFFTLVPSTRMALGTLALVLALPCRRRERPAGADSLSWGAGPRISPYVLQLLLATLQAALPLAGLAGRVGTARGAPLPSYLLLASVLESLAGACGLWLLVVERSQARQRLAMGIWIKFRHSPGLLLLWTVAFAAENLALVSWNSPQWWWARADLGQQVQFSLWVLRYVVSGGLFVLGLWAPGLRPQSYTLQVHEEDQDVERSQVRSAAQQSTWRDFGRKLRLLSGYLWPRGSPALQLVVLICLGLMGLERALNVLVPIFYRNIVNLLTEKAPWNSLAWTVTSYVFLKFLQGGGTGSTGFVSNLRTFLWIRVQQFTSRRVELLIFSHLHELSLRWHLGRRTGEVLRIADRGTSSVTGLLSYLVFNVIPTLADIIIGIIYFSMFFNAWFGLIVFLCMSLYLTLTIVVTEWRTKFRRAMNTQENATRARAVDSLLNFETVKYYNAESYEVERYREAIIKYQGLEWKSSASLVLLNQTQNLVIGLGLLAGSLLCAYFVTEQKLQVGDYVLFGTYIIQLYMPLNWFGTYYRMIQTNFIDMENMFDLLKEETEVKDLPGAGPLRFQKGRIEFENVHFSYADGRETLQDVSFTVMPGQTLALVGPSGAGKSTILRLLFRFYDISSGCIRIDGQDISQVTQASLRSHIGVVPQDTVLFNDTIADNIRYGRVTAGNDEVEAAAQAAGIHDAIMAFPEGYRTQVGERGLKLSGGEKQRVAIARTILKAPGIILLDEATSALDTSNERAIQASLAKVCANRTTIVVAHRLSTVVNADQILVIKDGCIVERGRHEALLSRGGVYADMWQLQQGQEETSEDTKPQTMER
# [15] = promoters of myeloid differentiation in arrested cells, primary screen, cell-based, GFP/MAC1 double positive, flow cytometry, validation set (AID 588685;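 active = differentiation response of at least 50%, scaled between solvent and reference control, from cells with both markers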;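 note: compound exposure lasts four days before antibody staining and flow analysis; 0% = DMSO wells and 100% = 5 µM fulvestrant positive control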); settings: ER-HoxA9 marrow cells, stronger effect = higher value, normalized: vehicle 0, fulvestrant 100
SMILES,percent of DMSO control GFP [1],GFP response vs DMSO [2],percent response of DMSO control [3],GFP response vs DMSO [4],"GFP response, % of DMSO [5]",double positive events [6] [%],vesicle binding response [6],inhibition [7],superoxide response (% of plate) [8],aptamer binding inhibition [9],inhibition [10],response [11],binding (% of control) [12],efflux inhibition (fraction of control) [13],inhibition [14],differentiation response [15]
COc1ccc(CNC(=O)C2CCN(C(=O)[C@@H](CC(C)C)NC(=O)OC(C)(C)C)CC2)cc1,98.3% (inactive),90.8% (inactive),98.8% (inactive),92.3% (inactive),92.7% (inactive),63.6,326% (inactive),14.7% (inactive),98.6% (inactive),1% (inactive),-7.96% (inactive),-2.19% (inactive),98.7% (inactive),-0.09 (inactive),8% (inactive),3.03% (inactive)
Cn1nc(-c2ccccn2)nc2c(=O)n(C)c(=O)nc1-2,103% (inactive),98.9% (inactive),110% (inactive),105% (inactive),105% (inactive),59.4,165% (inactive),-40.4% (inactive),107% (inactive),61% (active),17.4% (inactive),-11.7% (inactive),94.9% (inactive),-0.12 (inactive),-1% (inactive),-22.8% (inactive)
C=CCc1cccc2cc(C(=O)Nc3ccc(CC(=O)O)cc3)c(=O)oc12,98.6% (inactive),106% (inactive),94.9% (inactive),100% (inactive),97.8% (inactive),63.1,207% (inactive),-2.11% (inactive),141% (inactive),2% (inactive),28.6% (inactive),-3.63% (inactive),100% (inactive),0.1 (inactive),5% (inactive),7.87% (inactive)
COc1ccc(-c2noc(CCc3ccccc3)n2)cc1,103% (inactive),109% (inactive),90% (inactive),101% (inactive),91.8% (inactive),56.4,174% (inactive),4.42% (inactive),99.8% (inactive),0% (inactive),4.14% (inactive),-3.58% (inactive),111% (inactive),0.48 (active),0% (inactive),-0.2% (inactive)
C/C(=N/N1CCN(Cc2cccc3ccccc23)CC1)c1cccnc1,101% (inactive),102% (inactive),98.8% (inactive),99.4% (inactive),96.6% (inactive),58.2,182% (inactive),-1.17% (inactive),102% (inactive),1% (inactive),6.25% (inactive),-3.49% (inactive),100% (inactive),0.25 (inactive),5% (inactive),9.49% (inactive)
